Measurements published in PubChem BioAssay.

Assay: P. aeruginosa biofilm formation inhibitors, primary screen, PAO1 strain, BacTiter-Glo luminescence, LB-PBS (AID 1144)
Settings: 12 h, higher = more signal

z-score, inactive:
CC(C)CON=C1C[C@@H](O)[C@@H](O)[C@@H]2[C@@H]3C(=O)N(C[C@@H]4CCCO4)C(=O)[C@@H]3CC[C@@H]12 -0.184
CC=CC1=C(CO)C(=O)[C@@H]2O[C@@H]2C1=O -0.36
C[C@@H](c1ccccc1)N1C(=O)[C@H]2[C@H]3[C@H](O)[C@H](O)CC(=NOCc4ccccc4)[C@H]3CC[C@H]2C1=O 0.576
C[C@H](ON=C1[C@H]2CCn3c(=O)n(-c4ccccc4)c(=O)n3[C@H]2[C@H](O)[C@@H]2O[C@H]12)c1cn([C@H](CO)Cc2ccccc2)nn1 0.285
C[C@H]1COC(=O)[C@@H]2CCCN2C(=O)[C@@H](C)COC(=O)[C@H](Cc2ccccc2)NC1=O -0.0355
CCOC(=O)CCN1C(=O)[C@H]2[C@H]3[C@H](O)[C@H](O)CC(=NNC(=O)OCc4ccccc4)[C@@H]3CC[C@H]2C1=O -0.143
CC(C)=CCCC(C)=CCON=C1C[C@@H](O)[C@@H](O)[C@@H]2[C@@H]3C(=O)N(c4cccc(Oc5ccccc5)c4)C(=O)[C@@H]3CC[C@@H]12 -0.375

Assay: CREB reporter modulators without forskolin, primary screen, cell-based, PC12, CRE-LacZ reporter, unstimulated (AID 1145)
Settings: no forskolin, luminescence, 4.5 h, higher = more signal, called active from +8 up or from −8 down

z-score, inactive:
CCOC(=O)[C@H](Cc1ccccc1)NC(=O)CCC1CC(OC(=O)NCc2cccc3ccccc23)CC2(CCCC(COC(=O)NCCC(C)C)O2)O1 (stereo partly drawn) -0.525
CC(C)CON=C1[C@H]2CCn3c(=O)n(Cc4cc5c(cc4Cl)OCO5)c(=O)n3[C@H]2[C@H](O)[C@@H]2O[C@H]12 1.87
CC(CCC(=O)OC[C@H]1O[C@H](C#Cc2ccccc2)C=C[C@@H]1Oc1ccc(C)cc1)=NO[C@H](C)c1cn([C@H](CO)Cc2ccccc2)nn1 0.15
COc1ccc(COC(=O)NN=C2C[C@@H](O)[C@@H](O)[C@@H]3[C@@H]4C(=O)N(c5ccc(F)cc5F)C(=O)[C@@H]4CC[C@H]23)cc1 -1.02
C#CCCCON=C1[C@H]2CCn3c(=O)n(C)c(=O)n3[C@H]2[C@H](O)[C@@H]2O[C@H]12 0.523
CC(C)=CCCC(C)=CCON=C1C[C@@H](O)[C@@H](O)[C@@H]2[C@@H]3C(=O)N(C(C)(C)C)C(=O)[C@@H]3CC[C@@H]12 1.6
CCN1C(=O)[C@H]2[C@H]3[C@H](O)[C@H](O)CC(=O)[C@@H]3CC[C@H]2C1=O -0.293
O=C1CCCC=C1C(O)CCOC(c1ccccc1)(c1ccccc1)c1ccccc1 (stereo not drawn) -0.344
COC(=O)CC=C[C@@H](C)[C@@H](C=NOC[C@H]1O[C@H](c2ccccc2)C=C[C@@H]1Oc1ccc(OC)cc1)NS(=O)(=O)c1ccc(C)cc1 3.13
CC(CCN1CCCc2nc(C)c(C)cc21)=NO[C@@H](C)c1cc(-c2c(C)cc(C)cc2C)no1 -0.0591
CO[C@H](C1CCCCC1)[C@H](C)C=CCC(=O)OCCCc1ccccc1 0.248
CC(C)=CCCC(C)=CCON=C1C[C@@H](O)[C@@H](O)[C@@H]2[C@@H]3C(=O)N(C[C@@H]4CCCO4)C(=O)[C@@H]3CC[C@H]12 -0.384
O=C1OCCC=C1C(O)CCc1ccccc1 (stereo not drawn) 0.196
COCOc1ccc(Br)cc1C(=O)[C@@H]1O[C@H]1c1cccc(OC)c1 1.2
CC(C)=CCCC(C)=CCON=C1C[C@@H](O)[C@@H](O)[C@@H]2[C@@H]3C(=O)N(Cc4ccccc4)C(=O)[C@@H]3CC[C@H]12 -0.293
COC(=O)[C@@H]1CC[C@H](C)[C@@H](c2ccc(C)cc2)N1C(=O)c1ccc(C=NOCC[C@@H]2C=C[C@H](OC(C)=O)[C@@H](COC(C)=O)O2)cc1 4.56
CON=C1[C@H]2CCn3c(=O)n(-c4ccccc4)c(=O)n3[C@H]2[C@H](O)[C@@H]2O[C@H]12 1.55
CO[C@@H]1C=CCC(=O)N[C@@H](C)C(=O)OC[C@@H](OC)[C@H](C)CCCC(=O)OC[C@H]1C -0.808
O=C1C[C@@H](O)[C@@H](O)[C@@H]2[C@@H]3C(=O)N(C[C@@H]4CCCO4)C(=O)[C@@H]3CC[C@@H]12 0.246
CON=C[C@@H](C)[C@H](OCc1ccccc1)C(C)C 0.987
COC(=O)CC=C[C@@H](C)[C@@H]1C=C[C@H](O)[C@@H](CO)O1 0.648
Cc1ccc(S(=O)(=O)n2c3ccccc3c3nnc(C(=O)c4ccccc4)nc32)cc1 1.38
CC(C)CON=C1C[C@@H](O)[C@@H](O)[C@@H]2[C@@H]3C(=O)N(c4ccc(F)cc4F)C(=O)[C@@H]3CC[C@H]12 -1.29
CC(CCN1CCc2nc(-c3ccccc3)c(-c3ccccc3)cc2C1)=NOC[C@@H](O)COCc1ccco1 -0.878
COc1cccc([C@H]2Oc3ccc(OC)cc3C(=NOC[C@@H](O)COCc3ccco3)[C@@H]2O)c1 4.9
CC(CCN1CCCCc2nc(C)c(C)cc21)=NOC[C@@H](C)[C@H](OCc1ccccc1)C(C)C 0.262
O=C(NN=C1C[C@@H](O)[C@@H](O)[C@@H]2[C@@H]3C(=O)N(C[C@@H]4CCCO4)C(=O)[C@@H]3CC[C@H]12)OCc1ccccc1 -0.834
COC(=O)[C@H]1[C@@H](O)[C@@]2(O)c3ccccc3O[C@@]2(c2ccccc2)[C@@H]1c1ccccc1 1.57
CC(C)(C)N1C(=O)[C@H]2[C@H]3[C@H](O)[C@H](O)CC(=NO[C@@H]4O[C@H](CO)[C@@H](O)[C@H](O)[C@H]4O)[C@H]3CC[C@H]2C1=O -0.656
CC(C)CON=C1C[C@@H](O)[C@@H](O)[C@@H]2[C@@H]3C(=O)N(C[C@@H]4CCCO4)C(=O)[C@@H]3CC[C@@H]12 -0.0246
CC=CC1=C(CO)C(=O)[C@@H]2O[C@@H]2C1=O 0.0178
C[C@@H](c1ccccc1)N1C(=O)[C@H]2[C@H]3[C@H](O)[C@H](O)CC(=NOCc4ccccc4)[C@H]3CC[C@H]2C1=O 0.0687
C[C@H](ON=C1[C@H]2CCn3c(=O)n(-c4ccccc4)c(=O)n3[C@H]2[C@H](O)[C@@H]2O[C@H]12)c1cn([C@H](CO)Cc2ccccc2)nn1 -0.324
C[C@H]1COC(=O)[C@@H]2CCCN2C(=O)[C@@H](C)COC(=O)[C@H](Cc2ccccc2)NC1=O -0.468
CCOC(=O)CCN1C(=O)[C@H]2[C@H]3[C@H](O)[C@H](O)CC(=NNC(=O)OCc4ccccc4)[C@@H]3CC[C@H]2C1=O 0.161
CC(C)=CCCC(C)=CCON=C1C[C@@H](O)[C@@H](O)[C@@H]2[C@@H]3C(=O)N(c4cccc(Oc5ccccc5)c4)C(=O)[C@@H]3CC[C@@H]12 2.51
